PubChem BioAssay AID1159580 (chemical genetic matrix, 2015)
“And” between values parts separate entries of the source, which are not always exact repeats. Equal entries are not always repeated. The whole screen tested about 5,500 compounds, of which about 2,000 (36%) were called active. Roughly 18% stayed inconclusive and do not appear here. No stated cut-off is given here; in the data, active means normalized growth mostly below about 0.91 (no sharp cut-off); inconclusive means no clear call, values can overlap the other calls; inactive means mostly above about 0.92. Some of the results follow.

Assay: chemical genetic growth profiling, strain panel (AID 1159580);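 further: tested at 20 µM; growth read once vehicle control cultures reached saturation at 30 °C; 1 = growth at the plate median or of vehicle wells; lower values mean less growth of the strain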
Details: S. cerevisiae deletion strains, growth OD

Measured: normalized growth

Cc1cc(CC(=O)O)n(C)c1C(=O)c1ccc(Cl)cc1
inactive: locus YAL013W, strain DEP1, hits give low values 1 | locus YAL021C, strain ccr4, hits give low values 1 | locus YAL026C, strain drs2, hits give low values 1.04 | locus YAL030W, strain snc1, hits give low values 1.01 | locus YBL061C, strain skt5, hits give low values 1.04 | locus YBR009C, strain hhf1, hits give low values 0.999 | locus YBR021W, strain FUR4, hits give low values 0.979 | locus YBR023C, strain chs3, hits give low values 1.03 | locus YBR171W, strain sec66, hits give low values 1.04 | locus YBR229C, strain ROT2, hits give low values 0.997 | locus YBR231C, strain swc5, hits give low values 1.02 | locus YBR279W, strain paf1, hits give low values 1.02 | locus YCL011C, strain gbp2, hits give low values 1.03 | locus YCL016C, strain dcc1, hits give low values 1.04 | locus YCL029C, strain bik1, hits give low values 1.02 | locus YCL061C, strain MRC1, hits give low values 1.03 | locus YCL069W, strain vba3, hits give low values 1.04 | locus YCR088W, strain abp1, hits give low values 1.03 | locus YDL005C, strain med2, hits give low values 1.02 | locus YDL035C, strain GPR1, hits give low values 0.989 | locus YDL040C, strain nat1, hits give low values 1.02 | locus YDL074C, strain BRE1, hits give low values 0.978 | locus YDL101C, strain DUN1, hits give low values 1 | locus YDL134C, strain PPH21, hits give low values 1 | locus YDL185W, strain tfp1, hits give low values 0.997 | locus YDL192W, strain arf1, hits give low values 1.01 | locus YDR001C, strain nth1, hits give low values 1.02 | locus YDR069C, strain doa4, hits give low values 1.01 | locus YDR101C, strain arx1, hits give low values 1.01 | locus YDR137W, strain rgp1, hits give low values 1.04 | locus YDR150W, strain NUM1, hits give low values 0.998 | locus YDR159W, strain sac3, hits give low values 1.02 | locus YDR162C, strain NBP2, hits give low values 0.997 | locus YDR195W, strain ref2 1.02 | locus YDR297W, strain sur2, hits give low values 1.03 | locus YDR318W, strain mcm21, hits give low values 1 | locus YDR334W, strain swr1, hits give low values 1.03 | locus YDR335W, strain msn5, hits give low values 1.03 | locus YDR388W, hits give low values 0.998 | locus YDR392W, strain spt3, hits give low values 1.02 | locus YDR502C, strain sam2, hits give low values 0.995 | locus YEL003W, strain gim4, hits give low values 1.02 | locus YEL037C, strain rad23, hits give low values 1.02 | locus YEL061C, strain CIN8 (second series), hits give low values 1.03 | locus YEL061C, strain CIN8, hits give low values 1 | locus YER015W, strain faa2, hits give low values 1.03 | locus YER016W, strain bim1, hits give low values 1.04 | locus YER110C, hits give low values 1 | locus YER111C, strain swi4, hits give low values 1.02 | locus YER155C, strain BEM2 (second series), hits give low values 1.01 | locus YER155C, strain BEM2, hits give low values 0.982 | locus YER167W, strain BCK2, hits give low values 0.992 | locus YFR010W, strain ubp6, hits give low values 1.01 | locus YGL078C, strain dbp3, hits give low values 1 | locus YGL086W, strain mad1, hits give low values 0.998 | locus YGL167C, strain pmr1, hits give low values 1.02 | locus YGL173C, strain kem1, hits give low values 1.02 | locus YGL227W, strain vid30, hits give low values 1.02 | locus YGL240W, strain doc1, hits give low values 1 | locus YGL248W, strain PDE1, hits give low values 0.998 | locus YGL253W, strain hxk2, hits give low values 1.04 | locus YGR078C, strain PAC10, hits give low values 0.988 | locus YGR135W, strain pre9, hits give low values 0.988 | locus YGR229C, strain SMI1, hits give low values 0.998 | locus YGR252W, strain gcn5, hits give low values 0.945 | locus YHR013C, strain ard1, hits give low values 1.05 | locus YHR027C, strain rpn1, hits give low values 1.02 | locus YHR030C, strain SLT2, hits give low values 1 and 1.02 | locus YHR079C, strain IRE1 (second series), hits give low values 1 | locus YHR079C, strain IRE1, hits give low values 1.02 | locus YHR094C, strain hxt1, hits give low values 1 | locus YHR129C, strain ARP1, hits give low values 0.998 | locus YHR142W, strain chs7, hits give low values 1.05 | locus YHR200W, strain rpn10, hits give low values 1.01 | locus YIL066C, strain RNR3, hits give low values 0.994 | locus YIL073C, strain SPO22, hits give low values 1.02 | locus YIL125W, strain kgd1, hits give low values 1.01 | locus YIR030C, strain dcg1, hits give low values 1.01 | locus YJL092W, strain hpr5, hits give low values 1.03 | locus YJL095W, strain BCK1 (second series), hits give low values 1.03 | locus YJL095W, strain BCK1, hits give low values 0.959 and 1.01 | locus YJL115W, strain asf1, hits give low values 1.01 | locus YJL129C, strain trk1, hits give low values 1.06 | locus YJL134W, strain LCB3, hits give low values 1 | locus YJL154C, strain vps35, hits give low values 1.02 | locus YJL164C, strain tpk1, hits give low values 1.02 | locus YJL166W, strain qcr8, hits give low values 1.03 | locus YJL168C, strain set2, hits give low values 1.01 | locus YJL187C, strain SWE1 (second series), hits give low values 0.998 | locus YJL187C, strain SWE1, hits give low values 1.01 | locus YJR043C, strain POL32, hits give low values 0.997 | locus YJR066W, strain TOR1, hits give low values 0.954
